# Data taken from PubChem BioAssay (Tox21).
# Records with an inconclusive call do not appear. A call without a number means that no potency is given here. Values without a mark were called inactive. The source made the active and inactive calls. Calls follow the shape of the dose curve; as a rule, active = well fitted cell-killing curve with a large enough effect in the repeat runs; inconclusive = weak or mixed curves, or effect the other way; inactive = flat fitted curve, though single readings scatter.
# What was measured:
# [1] = cAMP Responsive Elements (CRE) small molecule antagonists, cell-based qHTS assay: qHTS cell viability counter screen (AID 2060913); also: nearly all actives have a fitted effect of over 40% in size
# Outline: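 Viability of NKH477-stimulated (0.25 uM final) CRE-bla HEK293T cells is measured by CellTiter-Glo luminescence following 3 hrs compound exposure at 37 C.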
# [2] = cAMP Responsive Elements (CRE) small molecule agonists, cell-based qHTS assay: qHTS cell viability counter screen (AID 2060914);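 also: viability read after 3 h of compound exposure; nearly all actives have a fitted effect of over 50% in size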
# Outline: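 CRE-bla HEK 293T cells, plated 18 h at 37 °C, were exposed to compounds for 3 h at 37 °C/5% CO2. Viability was then measured in the same wells by CellTiter-Glo luminescence after 30 min at room temperature.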
smiles,measurement,setting,value
CC(=O)N(CC(O)CO)c1c(I)c(C(=O)NCCO)c(I)c(C(=O)NCC(O)CO)c1I (stereo not drawn),Potency,[1],inactive
O=C(Nc1ccc(S(=O)(=O)N2CCOCC2)cc1)c1cc(Cl)ccc1NS(=O)(=O)c1ccc(Cl)s1,Potency,[1],inactive
O=C(OCC(COC(=O)c1cccnc1)(COC(=O)c1cccnc1)COC(=O)c1cccnc1)c1cccnc1,Potency,[1],inactive
Cc1ccc2c(c1)C(=O)c1ccccc1C2=O,Potency,[1],inactive
O=C(O)CN(CC(=O)O)CC(=O)O,Potency,[1],inactive
CCCCNC(=S)NCCCC,Potency,[1],inactive
COc1ccc2cc3[n+](cc2c1OC)CCc1cc2c(cc1-3)OCO2,Potency,[1],inactive
C=CCON/C(CCC)=C1\C(=O)CC(C)(C)C(C(=O)OC)=C1O,Potency,[1],inactive
CC(=O)[C@@]1(O)CC[C@H]2[C@@H]3CCC4=CC(=O)CC[C@]4(C)[C@H]3CC[C@@]21C,Potency,[1],inactive
CC(C)NCC(O)c1cc(O)cc(O)c1 (stereo not drawn),Potency,[1],inactive
N#CCCCC(C#N)CCC#N (stereo not drawn),Potency,[1],inactive
Cc1cccc2nccnc12,Potency,[1],inactive
CN1CCCN(C(c2ccccc2)c2ccc(Cl)cc2)CC1 (stereo not drawn),Potency,[1],inactive
CCOC(C)(C)C,Potency,[1],inactive
O=C(CC(=O)c1ccccc1)c1ccccc1,Potency,[1],inactive
C=CCOC(=O)c1ccc(C(=O)OCC=C)c(C(=O)OCC=C)c1,Potency,[1],inactive
CCCSc1ccc2nc(NC(=O)OC)[nH]c2c1,Potency,[1],inactive
CCN(CCC#N)c1ccc(N=Nc2c(Cl)cc([N+](=O)[O-])cc2Cl)cc1,Potency,[1],inactive
FC(F)(F)c1ccc(Cl)cc1Cl,Potency,[1],inactive
CCCCC/C=C\C=C\C(=O)OCC,Potency,[1],inactive
Cc1cc2nc3ccc(=[N+](C)C)cc-3sc2cc1N,Potency,[1],inactive
CCCC(C)C,Potency,[1],inactive
CCCCCCCCCCCCCCCCC(C(=O)O)C(O)(CC(=O)O)C(=O)O (stereo not drawn),Potency,[1],inactive
CC(CCl)OP(=O)(OC(C)CCl)OC(C)CCl (stereo not drawn),Potency,[1],inactive
CN1Cc2cc(C(=O)N3CCC(C4CCNCC4)CC3)ccc2NC(CC(=O)O)C1=O (stereo not drawn),Potency,[1],inactive
COc1ccc(OC)c(NC(=O)CC(C)=O)c1,Potency,[1],inactive
C[C@H]1C[C@H]2[C@@H]3CCC4=CC(=O)C=C[C@]4(C)[C@@]3(F)[C@@H](O)C[C@]2(C)[C@@]1(O)C(=O)COP(=O)(O)O,Potency,[1],inactive
CC[C@]12CCCN3CCc4c(n(c5ccccc45)[C@@](O)(C(=O)OC)C1)[C@@H]32,Potency,[1],inactive
COC(C)(C)CC(C)=O,Potency,[1],inactive
ClC/C=C/CCl,Potency,[1],inactive
CCCCCCN,Potency,[1],inactive
C/C=C/C=C/C=O,Potency,[1],inactive
CN1[C@@H]2CC[C@H]1CC(OC(=O)c1c[nH]c3ccccc13)C2 (stereo partly drawn),Potency,[1],inactive
Cc1ccc(C(N)=O)cc1N,Potency,[1],inactive
CCC(C)c1nccnc1OC (stereo not drawn),Potency,[1],inactive
CC(C)CC(C)(O)C#CC(C)(O)CC(C)C (stereo not drawn),Potency,[1],inactive
CCCCCCCC/C=C\CCCCCCCC(=O)OC,Potency,[1],inactive
CCOCC(C)O (stereo not drawn),Potency,[1],inactive
NC(=O)C1CO1 (stereo not drawn),Potency,[1],inactive
C=CCN1CCc2nc(N)sc2CC1,Potency,[1],inactive
CCCCN1C[C@H](O)[C@@H](O)[C@H](O)[C@H]1CO,Potency,[1],inactive
COC(=O)c1ccc(C)cc1,Potency,[1],inactive
same,Potency,[2],inactive
COC(=O)CS,Potency,[1],inactive
COc1nc(C)nc(Cl)c1NC1=NCCN1,Potency,[1],inactive
same,Potency,[2],inactive
N=C(N)S(=O)O,Potency,[1],inactive
COC(=O)C1=C(C)NC(C)=C(C(=O)OCCN2CCN(C(c3ccccc3)c3ccccc3)CC2)C1c1cccc([N+](=O)[O-])c1 (stereo not drawn),Potency,[1],inactive
same,Potency,[2],inactive
CCCCCCCCCCCCI,Potency,[1],inactive
same,Potency,[2],inactive
CCOC(=O)CC(C(C)=O)C(C)=O,Potency,[1],inactive
same,Potency,[2],inactive
CCCCCCCCCCCCCCCCCl,"viability change, negative = cytotoxic",[1],3.61% [at 18.9 µM]
same,"activity change, negative = cytotoxicity",[2],-18.4% [at 18.9 µM]
OCCOCCOCCOCCOCCO,Potency,[1],inactive
same,Potency,[2],inactive
N#CCC(=O)NN,Potency,[1],inactive
CCN(CC)c1ccc2c(C)cc(=O)oc2c1,Potency,[1],inactive
same,Potency,[2],inactive
CCCCC(CC)COC(=O)CC#N (stereo not drawn),Potency,[1],inactive
same,Potency,[2],inactive
CCCOC(=O)c1ccc(N)cc1,Potency,[1],inactive
same,Potency,[2],inactive
O=C(Oc1ccccc1)c1ccccc1O,Potency,[1],inactive
same,Potency,[2],inactive
CCCCOCCOCCOCCO,Potency,[1],inactive
same,Potency,[2],inactive
C/C(CC(C)C)=N\O,Potency,[1],inactive
same,Potency,[2],inactive
C=CC(=O)OCC(Br)CBr (stereo not drawn),Potency,[1],inactive
COC(=O)N[C@H](C(=O)N[C@@H](Cc1ccccc1)[C@@H](O)CN(Cc1ccc(-c2ccccn2)cc1)NC(=O)[C@@H](NC(=O)OC)C(C)(C)C)C(C)(C)C,Potency,[1],inactive
same,Potency,[2],inactive
CCN1CCOCC1,Potency,[1],inactive
same,Potency,[2],inactive
COc1ccc(Br)c(C)c1,Potency,[1],inactive
CC(O)Cn1cnc2c1c(=O)n(C)c(=O)n2C (stereo not drawn),Potency,[1],inactive
same,Potency,[2],inactive
